KB-V1 MDR tox – qHTS assay for MDR1-selective chemotherapeutics: Primary screen using the drug-selected MDR subline cells KB-V1 | KB-V1 MDR cells viability, CellTiter-Glo, 72 h | AID 1347076, 2019 | Potency, µM (series often up to 46.1 µM), hits mostly cytotoxic | 400,000 compounds, 3.4% hits; also: nearly all actives have a fitted effect of over 60% in size
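KB-V1, DMEM (no phenol red) + 10% FBS; cpd pin-transferred, titration series; 72 h, 37 degrees C; CellTiter-Glo, luminescence. Data normalized, curve-fit.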
MCF10A rereplic – A quantitative high throughput screen for small molecules that induce DNA re-replication in MCF 10a normal breast cells | 350,000 compounds, 2.9% hits | MCF 10A DNA re-replication, Hoechst nuclear intensity, 48 h | Potency, µM (series often up to 46.1 µM), hits mostly activators; also: nearly all actives have a fitted effect of over 50% in size
IL-1B inflam inh – qHTS for Inhibitors of Inflammasome Signaling: IL-1-beta AlphaLISA Primary Screen; THP-1 LPS/ATP IL-1B secretion, AlphaLISA, 16 h; stronger effect = lower value; activity change, % at 57.5 µM; 360,000 compounds, 4.7% hits; AID 743279, 2014; in the data active = activity change below about -50%; inconclusive = mostly about -30% to -49%
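Secreted IL-1B measured by AlphaLISA bead assay after 16 h compound exposure of THP-1 cells; compounds (final up to 57.5 uM) added 1 h before LPS (250 ng/mL) and ATP (1.25 mM) stimulation; lower signal means less secretion.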
KB-3-1 tox – qHTS assay for MDR1-selective chemotherapeutics: Primary screen using the parental adenocarcinoma cell KB-3-1; KB-3-1 viability, CellTiter-Glo ATP luminescence, 72 h; Potency, µM (titrated, usually from 46.1 µM), actives largely listed as cytotoxic; 400,000 compounds, 1.4% hits; AID 1347075, 2019; also: nearly all actives have a fitted effect of over 60% in size
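Luminescent ATP read-out (CellTiter-Glo) measures survival of drug-naive KB-3-1 cells after 72 h compound exposure at 37 °C. Titration series was screened from lowest to highest concentration, with DMSO vehicle plates as background controls.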
SW480 rereplic – A quantitative high throughput screen for small molecules that induce DNA re-replication in SW480 colon adenocarcinoma cells. Potency, µM (series often up to 46.1 µM), actives largely listed as activators. AID 624297, 2012. 340,000 compounds, 1.8% hits. SW480 DNA re-replication, Hoechst DNA content imaging, 48 h; also: nearly all actives have a fitted effect of over 55% in size
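Readout is total intensity of Hoechst-stained nuclei, excited at 405 nm and collected at 500-530 nm. Compound treatment lasted 48 hr at 37 C in 5% CO2 before staining.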
Numbers stand for hits; 0 = inactive; ? = inconclusive; - = no result given; ! = a repeat was not active; [ ] = dose if it differs, or a comment. Most compounds without a hit are left out; they make up all but 9.9% or so of the library. Unless noted, calls follow the shape of the dose curve; as a rule, active = well fitted curve in the direction sought with a large enough effect; inconclusive = small, poorly fitted or top-dose-only effect, or another doubt; inactive = no such curve, though single readings can be large; an effect the other way counts as inactive or inconclusive.

SMILES | KB-V1 MDR tox | MCF10A rereplic | IL-1B inflam inh | KB-3-1 tox | SW480 rereplic
COCCCn1c(C(=O)N2CCOCC2)cc2c(=O)n3ccccc3nc21 | 0 | 0 | 0 | 0 | 0
CCOC(=O)C1=C(C)n2c(s/c(=C/c3cccc([N+](=O)[O-])c3)c2=O)=NC1c1ccc(O)c(OC)c1 (stereo not given) | 18µM | 16µM | -78 | ? | ?
NS(=O)(=O)c1ccc(NC(=O)COC(=O)Cn2cnc3ccccc3c2=O)cc1 | ? | 0 | 0 | 0 | 0
Cc1ccc(C)c(NC(=O)CN(C)C(=O)c2cc([N+](=O)[O-])ccc2N2CCOCC2)c1 | 0 | 0 | 0 | 0 | 0
Oc1[nH]c2ccccc2c1C=Nc1ccc2c(c1)OCCO2 | 16µM | ? | -90 | 0 | 0
CC(=O)n1cc([C@@H]2C=C(C(=O)N3CCN(Cc4ccc5c(c4)OCO5)CC3)O[C@H](OCCCCO)C2)c2ccccc21 | 0 | ? | -52 | 0 | 0
O=CNc1c(Cl)cc2c(c1Cl)Cc1cc([N+](=O)[O-])ccc1-2 | ? | ? | 0 | ? | 21µM
CC(CCc1ccccc1)NC(=O)C(=O)c1c[nH]c2ccccc12 (stereo not given) | 0 | 10µM | 0 | 0 | 0
COc1ccc(/C=C/c2ccc3ccccc3[n+]2C)cc1OC | 0 | 0 | 0 | 10.3µM! | 0
O=C(NCCC(c1ccccc1)c1ccccc1)c1cccs1 | 0 | 0 | -56 | 0 | 0
Cc1cc(NC(=O)CSC2=NS(=O)(=O)c3ccccc3N2)no1 | 0 | 0 | 0 | 0 | 0
Cc1nnc(NCc2n[nH]c(=O)c3ccccc23)c2ccccc12 | 0 | ? | -101.2 | ? | ?
O=C(O)c1ccc(-c2nc(-c3ccccc3)c(-c3ccccc3)[nH]2)cc1 | ? | 16µM | 0 | 0 | 0
CC(=O)Nc1cc(-c2ccc(F)cc2)cn2c(-c3ccc(F)cc3)cnc12 | 0 | - | 0 | 0 | -
CCOC(=O)c1c(NC(=S)N2CCN(C)CC2)sc(C)c1-c1ccccc1 | 0 | 26µM | ? | 0 | ?
c1ccc(CSc2ncnc3sccc23)cc1 | 0 | 0 | 0 | 0 | 0
COc1cccc(-n2nnc3c(=O)n(Cc4ccc(Cl)cc4)cnc32)c1 | 15µM | 0 | 0 | 0 | 0
COc1cccc(COc2ccc3c(C)cc(=O)oc3c2)c1 | ? | 0 | 0 | 0 | 0
O=C(COC(=O)CC1c2ccccc2CCN1S(=O)(=O)c1ccc(F)cc1)Nc1ccccc1 (stereo not given) | 0 | 0 | 0 | 0 | 0
Cc1ccccc1NC(=O)CSCc1cc(=O)n2ccsc2n1 | 0 | 0 | 0 | 0 | 0
COC1=C(Nc2ccccc2)C(=O)c2ccccc2C1=O | ? | 0 | ? | 20.6µM | ?
COC(=O)Nc1nc2ccc(-c3n[nH]c(=O)c4ccccc34)cc2[nH]1 | 0 | 0 | 0 | 15µM | 0
Cc1ccccc1S(=O)(=O)Cc1ccc(C(=O)N2CCN(c3cccc(Cl)c3)CC2)o1 | 4.6µM | - | - | 4.1µM | -
N#CC1(C#N)CC(C=O)=C(N)C1(C#N)CC(=O)C12CC3CC(CC(C3)C1)C2 (stereo not given) | 0 | 18µM | -102 | 0 | ?
c1cc2c(cc1C1CCCCC1)c1c3n2CCCNC3CCC1 (stereo not given) | ? | ? | -83 | 18µM | 0[9.22 µM]
SMILES | KB-V1 MDR tox | MCF10A rereplic | IL-1B inflam inh | KB-3-1 tox | SW480 rereplic
CCOc1ccc(S(=O)(=O)n2cc(-c3ccccc3)c(N)n2)cc1 | 0 | 0 | 0 | 0 | 0
O=c1nc(Nc2ccccc2)oc2ccccc12 | ? | 0 | 0 | 0 | 0
CCN(CC)C(=O)CSc1nc2cc3c(cc2c(=O)n1CCCC(=O)NCCc1ccc(OC)c(OC)c1)OCO3 | 0 | 0 | ? | 0 | 0
COc1ccc(NC(=O)c2oc3ccccc3c2NC(=O)C23CC4CC(CC(C4)C2)C3)c(OC)c1 | 0 | - | - | 23µM | -
O=C(c1ccc(COc2ccccc2Br)o1)N1N=C(C(F)F)CC1(O)C(F)F (stereo not given) | 23µM | ? | 0 | 0 | 0
CC(=O)N(c1cccc(Cl)c1)c1nc(C)cc(C)c1C#N | 0 | 0 | 0 | 0 | ?
Cc1ccc(Cn2nnnc2CN2CCC(c3nc4ccc(Cl)cc4[nH]3)CC2)cc1 | 3.3µM | ? | -81 | 18µM | 0
CCn1c(SCC(=O)N2CCN(c3ccc(Cl)cc3)CC2)nc2ccccc2c1=O | 2.6µM | 0 | 0 | 0 | 0
CCCOc1ccc(CNC(=O)C(NS(=O)(=O)c2cccs2)C(C)C)cc1 (stereo not given) | 0 | - | - | 0 | -
C=CCn1c(C(C)NC(=O)c2ccc(C)cc2)n[nH]c1=S (stereo not given) | ? | 0 | 0 | 0 | 0
CC(C)(C)C(=O)NCCc1nc2ccccc2n1CCCCOc1ccc(Cl)cc1 | 0 | - | - | 0 | -
Cc1ccc(C)c(C2=NNC(=NCc3ccccc3)SC2)c1 | 0 | 23µM | 0 | 0 | ?
Cn1ccnc1SCC(=O)Nc1nc2c(F)c(F)c(F)cc2s1 | 0 | 0 | 0 | 0 | 0
CC1CCN(c2nc3c(S(=O)(=O)c4cccc(Cl)c4)nnn3c3ccsc23)CC1 | 0 | - | - | 0 | -
CC1=C(C(=O)Nc2cccc(F)c2)C(c2ccsc2)C2=C(CC(C)(C)CC2=O)N1 (stereo not given) | 15µM | 5.8µM | 0 | 2.9µM | -
CCC(C(=O)Nc1ccc(C(=O)OC)cc1)n1nc(-c2ccc(C)cc2)c2c(c1=O)CCCC2 (stereo not given) | ? | - | - | 0 | -
Cc1ccc(S(=O)(=O)N2C[C@H]3N(C(=O)OC(C)C)N(C(=O)OC(C)C)C[C@H](OC(=O)NCc4ccccc4F)[C@@]3(O)C2)cc1 | 0 | - | 0 | 0 | -
CCc1ccc(-c2cc(C)no2)cc1S(=O)(=O)Nc1cc(OC)c(OC)c(OC)c1 | 0 | - | - | 0 | -
CCN(CC)C(=O)CSc1nc(N)c2c3c(sc2n1)CC(C)CC3 (stereo not given) | ? | ? | 0 | 0 | 0
O=C(Nc1sc2c(c1C(=O)c1ccccc1)CCCC2)c1cccnc1 | 0 | 0 | 0 | 0 | 0
CCN(CC)CCOc1ccc2c(c1)C(=NO)c1cc(OCCN(CC)CC)ccc1-2 | 0 | 0 | -104.6 | 0 | 0
COc1cccc(NC(=O)N2CCC(CN3CCOCC3)CC2)c1 | 0 | - | - | 0 | -
CCCCn1cnc2c(oc3nc4c(cc32)CCCC4)c1=O | 0 | 0 | -60.3 | 0 | ?
CCOC(=O)c1cc2c(=O)n3ccccc3nc2n(CCCOC)c1=NC(=O)C(C)(C)C | 0 | ? | 0 | ? | 18.4µM
COc1ccc2c(CC(=O)N(C)CC3COc4ccccc4O3)coc2c1 (stereo not given) | 18µM | 0 | 0 | 0 | 0
CCCCC[C@@H](C)N1C[C@@H](COCc2ccccc2)Oc2cc(N3CC[C@@H](N(C)C)C3)ccc2S1(=O)=O | 20.6µM | - | -89.0 | ? | -
